The results in this text go back to PubChem BioAssay (NCI).

The panel holds about 83,000 compounds, 20% with a hit somewhere; the sample as a whole holds those more often.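 Interpretation: 100, growth as untreated; towards 0, rising growth inhibition; 0, no net growth; 0 to -100, cell death. Compounds scoring below 10 were considered active.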 Unmarked numbers belong to inactive results. The source made the active and inactive calls.

Test in all cases: NCI-60 one-dose screen, 48 h (100 = growth as untreated, 0 = no growth, -100 = all killed)
What all share (details): 10 µM unless noted

Test [1] relates to SK-MEL-2 melanoma.
The subject of test [2] is EKVX NSCLC.
In test [3] the test system is SN12C renal.
The subject of test [4] is UO-31 renal.
In test [5] the test system is TK-10 renal.
In test [6] the test system is ACHN renal.
Test [7] relates to CAKI-1 renal.
Test [8] has as its system A498 renal.
The subject of test [9] is CCRF-CEM leukemia.
The test system of test [10] is MOLT-4 leukemia.
Test [11] has as its system SR leukemia.
Test [12] relates to RPMI-8226 leukemia.
Test [13] deals with OVCAR-8 ovarian.
The test system of test [14] is OVCAR-4 ovarian.
The subject of test [15] is SK-OV-3 ovarian.
The test system of test [16] is IGROV1 ovarian.
Test [17] deals with OVCAR-3 ovarian.
For test [18], the system named is HS 578T breast.
The subject of test [19] is NCI/ADR-RES ovarian.
The subject of test [20] is OVCAR-5 ovarian.

In the case of `O=C(/C=C/c1ccco1)Nc1ncc(Cc2cccc(C(F)(F)F)c2)s1`, the growth is 23.4% in test [1]; 25% in [2]; 20.9% in test [3]; 11.8% in test [4]; 33.6% in test [5]; 11.7% in test [6]. For the same compound, the growth in test [7] was 20.5%; in test [8], -6.36% (active); in test [9], 14.5%; in test [10] it was 14%; in test [11], 9.93% (active); in test [12] it was 12.4%. In addition, the growth in [13] is 8.79% (active); in test [14], 4.64% (active); in test [15], 16.9%; in [16], 4.48% (active); in test [17], -33.3% (active); in test [18] it was 0.428% (active). For the same compound, the growth in test [19] was -4.7% (active).
On to `O=C1/C(=C/c2cccc(F)c2)CN(C(=O)C(Cl)Cl)C/C1=C\c1cccc(F)c1`, for which the growth is -38.1% (active) in test [1]; -7.73% (active) in test [2]; -90.3% (active) in [3]; -85.5% (active) in test [4]; -78.8% (active) in test [5]; -97.7% (active) in test [6]. The growth in test [7] was -75.6% (active); in test [8] it was -80.1% (active); in test [9], 0.153% (active); in test [10] it was -23.3% (active); in test [12] it was -31.3% (active); in [13], -48.3% (active). Moreover, the growth in test [20] was -63.6% (active); in test [14] it was -36.9% (active); in test [15] it was 29.8%; in test [16] it was -77.2% (active); in [17], -92.2% (active); in test [18] it was -13.7% (active). The growth in [19] is -3.11% (active).
`C=C1C(=O)O[C@H]2[C@H]1CC/C(COC(=O)/C=C\C(=O)NCc1ccc(Cn3c(=O)sn(CCI)c3=O)cc1)=C\CC[C@@]1(C)O[C@@H]21`: the growth is 75% in [1]; 61.7% in [2]; 57.9% in test [3]; 55.1% in test [4]; 19.4% in [5]; 15.9% in test [6]. Also, the growth in [7] is 25.7%; in test [8] it was 143%; in test [9], -28.2% (active); in [10], 3.38% (active); in test [12] it was 22.4%; in [13], 58.3%. Moreover, the growth is 77.7% in [20]; 48.3% in [14]; 133% in test [15]; 3.61% (active) in test [16]; 10.4% in test [17]; 89.3% in test [18]. Also, the growth in [19] was 98%.
In the case of `O=c1c2cnn(-c3ccccc3)c2n2c(CN3CCOCC3)nnc2n1-c1ccccc1`, the growth is 79.1% in [1]; 102% in test [2]; 104% in test [3]; 87.6% in test [4]; 71.4% in test [5]; 95.2% in test [6]. Moreover, the growth in [7] is 92.4%; in test [8], 106%; in test [9] it was 96.8%; in [10], 100%; in test [12] it was 102%; in test [13], 100%. In addition, the growth was 114% in [20]; 104% in [14]; 88.2% in [15]; 109% in test [16]; 105% in test [17]; 107% in test [18]. For the same compound, the growth in test [19] is 98.8%.
Take `CCc1ncnc2c1ccn2C(C)c1ccc(OC)c(F)c1` (stereo not drawn): the growth in test [1] is 34.3%; in test [2], 51.9%; in test [3], 67%; in [4] it was 60.1%; in test [5] it was 58.8%; in test [6], 75.4%. Besides, the growth in test [7] was 40.5%; in [8], 46.3%; in test [9], 42.4%; in test [10] it was 32.7%; in test [11], 16.5%; in test [12] it was 37.2%. The growth in test [13] was 49.2%; in [14] it was 54.9%; in test [15] it was 53.6%; in test [16], 54.9%; in test [17], 34.8%; in test [18] it was 69.2%. Besides, the growth in test [19] is 44.6%.
Take `Cc1ccc(-c2nc(N3CCCNCC3)c3oc(-c4ccccc4)nc3n2)cc1`: the growth in [1] was -67.2% (active); in [2], 38.2%; in test [3] it was -85.1% (active); in test [4], -99% (active); in [5] it was -95.9% (active); in test [6], -98.8% (active). Moreover, the growth in test [7] was -71% (active); in test [8] it was 93.4%; in test [9], -71% (active); in test [10], -73.2% (active); in [11], -42.3% (active); in test [12], -49.1% (active). Moreover, the growth in [13] is -44.1% (active); in [14], -62.6% (active); in test [15], 95.5%; in test [16], -85.3% (active); in test [17], -85.7% (active); in test [18], -29.8% (active). In addition, in [19], the growth was -45.5% (active).
With `Clc1ccc2c(NC3CCC(N4CCOCC4)CC3)ccnc2c1` (stereo not drawn), the growth in [1] is 113%; in [2], 72.6%; in [3] it was 90.5%; in test [4], 75.3%; in test [5] it was 80.8%; in [6], 73.8%. Moreover, the growth was 75.1% in test [7]; 75.5% in test [8]; 85.5% in test [9]; 74.4% in [10]; 55.2% in test [11]; 58.2% in test [12]. Besides, the growth in [13] is 69.1%; in [14] it was 56.7%; in test [15], 81.5%; in test [16], 131%; in test [17], 92.7%; in test [18] it was 83.8%. In addition, the growth in test [19] was 77.2%.
